Screening results (PubChem)
FMDV inh: antivirals against foot and mouth disease virus; AID 1159524; hit rate 1.2% among 410,000; FMDV antiviral cell-based qHTS; Potency, µM (doses to about 57.9 µM), for inactives: at the highest dose activity change, negative = inhibition, most hits filed as inhibitors; calls by dose curve; tested in HEK293T cells; note: read-out not given here; potency is the fitted concentration of half-maximal effect; nearly all actives have a fitted effect of over 45% in size
FBPA Giardia inh: blocks Giardia fructose-bisphosphate aldolase activity. A8B2U2. purified Giardia FBPA. Potency, µM (highest dose often 59.6 µM), without a hit: at the highest dose activity, negative = inhibition, usual class: inhibitors. hit rate 0.71% among 290,000; note: potency is the fitted concentration of half-maximal effect; nearly all actives have a fitted effect of over 55% in size
Target sequence (A8B2U2 whole entry, looked up): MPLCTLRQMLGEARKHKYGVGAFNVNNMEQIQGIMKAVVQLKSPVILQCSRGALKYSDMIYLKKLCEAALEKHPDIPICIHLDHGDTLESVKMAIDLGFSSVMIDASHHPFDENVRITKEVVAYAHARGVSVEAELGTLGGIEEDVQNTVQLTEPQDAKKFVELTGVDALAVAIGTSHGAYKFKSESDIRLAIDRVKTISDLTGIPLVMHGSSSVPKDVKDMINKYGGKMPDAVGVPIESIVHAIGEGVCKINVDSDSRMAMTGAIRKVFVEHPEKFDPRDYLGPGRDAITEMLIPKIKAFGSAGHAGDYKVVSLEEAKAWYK
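40 nM FBPA preincubated 10 min at RT with compound (up to 57.5 uM final), then substrate plus GAPDH/TPI/NAD/arsenate coupling and diaphorase/resazurin added. Fluorescence read after 20 min at RT, 525/598 nm.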
HCMV antiviral: human cytomegalovirus inhibition. HFF cells, HCMV-luciferase reporter, 72 h; stronger effect = lower value. activity change, negative = inhibition, % at 57.5 µM. hit rate 4.5% among 410,000. AID 1259415; in the data active = activity change below about -60%; inconclusive = no clear call, values can overlap the other calls; inactive = above about -39%
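Screen run at 2 compound doses on HFFs infected with reporter HCMV, MOI 1 PFU/cell. Luciferase activity from cell lysates at 72 h post infection gave inhibition relative to buffer-only and Salinomycin wells.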
Vaccinia mCherry: vaccinia inhibition (mCherry reporter). Vaccinia virus mCherry reporter infection, fluorescence. Potency, µM (titrated, usually from 36.5 µM), inactives show top-dose activity change, negative = inhibition, hits mostly inhibitors. hit rate 0.63% among 310,000; calls by dose curve; tested in A549 cells; note: potency is the fitted concentration of half-maximal effect; nearly all actives have a fitted effect of over 35% in size
Vaccinia Venus: inhibitors of vaccinia virus (Venus reporter); Vaccinia virus Venus reporter expression, fluorescence; Potency, µM (doses to about 36.5 µM), for the others: at the top dose activity change, negative = inhibition, usual class: inhibitors; AID 720580; hit rate 0.46% among 330,000; calls by dose curve; tested in A549 cells; note: potency is the fitted concentration of half-maximal effect; nearly all actives have a fitted effect of over 30% in size
HCV inh: blocks hepatitis C virus | Huh7.5.1 HCVcc-Cre infection, luciferase reporter, 44 h | Potency, µM (doses to about 41.8 µM), inactives show at the top dose activity change, negative = inhibition, actives largely listed as inhibitors | hit rate 3.4% among 340,000 | AID 651820; note: potency is the fitted concentration of half-maximal effect
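Seed cells (1,000/well) for 4 h; treat with compound and infect with HCVcc-Cre, moi about 0.5. Incubate 44 h, then detect luciferase activity.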
* = called active by the depositor; i = inactive; u = inconclusive; x = not tested or not shown; ! = not confirmed by another sample; [ ] = dose if it differs, or a comment. The list is not random: actives were taken first. Their share in the collection is about 7.5%. Unless noted, calls come from the whole dose curve; as a rule, active = well fitted curve in the direction sought with a large enough effect; inconclusive = small, poorly fitted or top-dose-only effect, or another doubt; inactive = no such curve, though single readings can be large; an effect the other way counts as inactive or inconclusive. % is set by controls: 0 for no effect and ±100 for the full control effect.

SMILES | FMDV inh | FBPA Giardia inh | HCMV antiviral | Vaccinia mCherry | Vaccinia Venus | HCV inh
CCOc1ccccc1NC(=O)C(OC(=O)c1ccc(N(C)C)cc1)c1ccccc1 (stereo not drawn) | -16.1% | 0.2% | -32.1 | i | -5.8% | 11.2µM*
O=C(NCCN1CCOCC1)c1cc(-c2ccc(F)cc2)nc2ccccc12 | -6.3% | x | -22.5 | -12.1% | -10.4% | -1.5%
Cn1c(N)c(C(C[N+](=O)[O-])c2ccccc2Cl)c(=O)n(C)c1=O (stereo not drawn) | 0.4% | x | -33.7 | -6.1% | -11.4% | -8.5%
NNc1ccc(Cc2ccc(Cl)cc2Cl)nn1 | -2.5% | -6.2% | -69.8* | -17.6% | -7.0% | u
OC(CNCCc1ccccc1)COc1ccc(OCC(O)CNCCc2ccccc2)cc1 (stereo not drawn) | -25.1% | -3.3% | -76.9* | -22.1% | u | u
Cc1cccc2c(/C=C/c3ccc(N(C)C)cc3)ccnc12 | x | x | x | -18.0% | -8.5% | x
O=C(CSc1ncn[nH]1)Nc1ccccc1Sc1ccc(Cl)cc1 | 15.8µM* | u | u | x | -28.7% | u
CN(C)S(=O)(=O)c1cccc(NC(=O)c2ccc(OC(F)(F)F)cc2)c1 | u | -7.3% | -94.8* | -4.1% | -30.0% | u
C[C@@]12C(=O)N(c3cccc(F)c3)C(=O)N1[C@@H]1c3ccccc3OC[C@@H]1[C@H]2c1ccccc1 | u | x | -100.8* | -10.2% | -8.6% | u
CCC(c1nnnn1C1CCCCC1)N(Cc1ccco1)Cc1cc2ccc(OC)cc2[nH]c1=O (stereo not drawn) | u | -7.4% | u | 3.0% | 7.1% | 3.55µM*
COc1ccc(C(=O)N2c3ccccc3C(C)(c3ccc(Cl)cc3)CC2(C)C)cc1 (stereo not drawn) | -6.6% | x | -93.2* | -17.4% | -14.8% | x
O=S(=O)(Nc1ccc(C(O)(C(F)(F)F)C(F)(F)F)cc1)c1ccc(Cl)c2nonc12 | 35.5µM* | x | x | i | 48.6% | x
Cc1cc(C)n2nc(CC(=O)NC3CCCCCC3)nc2n1 | -10.3% | 0.6% | 8.7 | 0.1% | -2.0% | x
O=C1CC(c2ccc3c(c2)OCCO3)Oc2ccccc21 (stereo not drawn) | 52.1% | -1.9% | 12.3 | i[7.34 µM] | -2.4%[7.34 µM] | -16.0%
COc1cccc(/C=N/n2nnnc2N)c1OCc1ccccc1Cl | -10.7% | 0.4% | 2.6 | x | x | u
CCN1CCN(c2ccc(S(=O)(=O)N3CCCCC3)cc2NC(=O)COc2ccccc2)CC1 | -25.9% | x | -3.2 | -9.1% | -19.6% | u
Cn1c(=O)n(C)c2cc([N+](=O)[O-])c(N3CCN(S(=O)(=O)c4ccc(C(C)(C)C)cc4)CC3)cc21 | x | -10.8% | -94.4* | u | -13.7% | 14.1µM*
O=C(CCSc1ccc(Cl)cc1)Nc1cccnc1 | 10.3% | 2.7% | 69.4 | -4.4% | -9.7% | -16.2%
Cc1nn(-c2ccccc2)c(C)c1/C=N/NC(=O)CSc1nnc(SCc2ccc(Cl)cc2)s1 | u | -3.2% | 35.6 | u | u | 14.1µM*
Cn1cc(CN2CCC(C(=O)Nc3cccc(-c4cccc(F)c4)c3)CC2)cn1 | -12.2% | x | -1.2 | x | x | 10µM*
COc1ccc(NC(=O)c2cc3ccccc3cc2OC)cc1OC | 11.3% | 1.4% | -1.0 | x | x | 11.2µM*
Cn1nc(C(F)(F)F)c(C#N)c1N1CCN(c2ccc(F)cc2)CC1 | u | -10.3% | -72.6* | x | -27.4% | u
COc1ccc(NC(=O)c2sc3nc4c(cc3c2N)N2CCC4CC2)cc1OC | u | x | -3.8 | -16.5% | -20.2% | x
CCN(C(=O)COC(=O)CCCOc1ccccc1)c1c(N)n(Cc2ccccc2)c(=O)[nH]c1=O | -17.2% | x | -17.3 | x | x | 0.4%
CCOc1cc(CNCCO)cc(Br)c1OCc1ccccc1 | -7.6% | -0.9% | u | u | u | 10µM*
SMILES | FMDV inh | FBPA Giardia inh | HCMV antiviral | Vaccinia mCherry | Vaccinia Venus | HCV inh
COc1cc(C(C[N+](=O)[O-])c2c(N)n(C)c(=O)n(C)c2=O)ccc1O (stereo not drawn) | 17.8µM* | -14.8% | -70.7* | -20.1% | -26.4% | u
CCN(c1ccccc1)S(=O)(=O)c1ccc(Cl)c(NC(=O)COC(=O)c2cc(O)c3ccccc3c2O)c1 | x | 5µM* | x | x | x | x
C[C@H](CO)N1C[C@H](C)[C@@H](CN(C)C(=O)NC2CCCCC2)Oc2c(NC(=O)c3ccncc3)cccc2C1=O | 28.6% | x | -9.7 | i | -11.7% | 6.6%
C=CCSc1nnc(C2CCCN(Cc3ccccc3O)C2)n1C (stereo not drawn) | 3.0% | x | x | i | -18.0% | x
CCCCOc1ccc(-n2nc(C)cc2C)nn1 | 17.7% | -1.2% | -82.4* | x | -23.0% | 8.5%
COc1ccc2c(c1OC)C(=O)OC2c1ccc(O)cc1 (stereo not drawn) | x | x | x | -7.3% | -15.6% | x
COc1cccc(F)c1C(C[N+](=O)[O-])c1c(N)n(C)c(=O)n(C)c1=O (stereo not drawn) | 31.6µM* | -3.5% | -99.6* | x | x | 7.94µM*
C/C(=N\Nc1nc(-c2ccccc2)cs1)c1cccs1 | 0.0% | -2.5% | 38.1 | i | -9.0% | 2.82µM*
Cc1cccc(CN2C(=O)c3ccccc3Sc3ccc(C(=O)NCc4ccco4)cc32)c1 | -7.0% | x | -73.0* | -10.5% | -10.7% | x
COc1ccccc1N(C(=O)CCl)c1cn(C(C)=O)c2ccccc12 | 17.8µM* | 0.6% | -96.6* | x | x | u
CCC(C)(C)NC(=O)C1CCCN(S(=O)(=O)c2ccc3c(c2)CC(C)N3C(=O)C2CC2)C1 (stereo not drawn) | 4.0% | 3.5% | 5.1 | -5.0% | -22.1% | u
O=[N+]([O-])c1ccc(N2CCN(Cc3ccccc3)CC2)s1 | -16.5% | 12.4% | -8.9 | i | -18.8% | -16.7%
O=C(Nc1ccc(S(=O)(=O)N2CCCC2)cc1)C1CCCN1C(=O)c1cccs1 (stereo not drawn) | -6.2% | -6.8% | -100.6* | i | -3.1% | 3.5%
Cc1ccc(C(=O)OCc2cc(=O)n3nc(-c4cccs4)sc3n2)cc1 | -18.5% | x | 18.8 | -7.6% | -2.9% | x
CCOc1ccc(CNCc2c(C(=O)O)c(C)n(Cc3ccc(F)cc3Cl)c2C)cc1 | -22.7% | x | -2.2 | -13.5% | -8.2% | x
COc1ccc(Nc2nccc3c2cc(-c2cccc(F)c2)n3C)cc1OC | x | x | -27.7 | x | x | x
COc1ccc(-c2csc(N=C(N)N)n2)cc1 | 12.2% | 3.1% | 49.2 | u | -20.9% | -3.8%
CCN(CC)CCCN(C(=O)c1ccc(F)cc1)c1nc(-c2ccc(OC)cc2)cs1 | -10.8% | u | -22.5 | -19.4% | -9.1% | u
CCOC(=O)C1=CNS(=O)(=O)NC1c1cccc(O)c1 (stereo not drawn) | 0.0% | x | -9.0 | -14.7% | -3.5% | -6.7%[8.37 µM]
O=C(Nc1cccc(Cl)c1)Nc1nnc(CC2=CCCCC2)s1 | u | 0.6% | -98.4* | x | x | u
